The structures appear in SMILES notation. The campaign covered roughly 1,300 compounds. About 30 (2%) were called active. Inconclusive results (about 10%) are left out. The full list was thinned out, with actives kept by preference. Values without a mark were called inactive. Calls come from the whole dose curve; as a rule, active = well fitted inhibition curve with a large enough effect; inconclusive = small, poorly fitted or top-dose-only effect; inactive = flat fitted curve, though single readings scatter.
% is set by controls: 0 for no effect and ±100 for the full control effect; potency is the fitted concentration of half-maximal effect.

The assay in a line: qHTS for antagonists of the Thyroid Stimulation Hormone Receptor: Hit Validation in HTRF Activity in a Luteinizing Hormone Receptor Cell Line. The following applies: LHR-expressing cell line, cAMP HTRF, antagonist mode; series mostly up to 58 µM; activity change, negative = inhibition: at the top concentration. An excerpt:
The thyroid-stimulating hormone receptor (TSHR) is a member of the 7 trans-membrane-spanning receptor (7TMR) family of cell surface receptors. TSHR-mediated hyperthyroidism is important in thyroid pathology. The development of small molecule antagonists of TSHR may lead to therapeutic approaches for TSHR-mediated hyperthyroidism caused by constitutively activating mutations or stimulating auto-antibodies associated with Graves' disease. Graves' disease is the leading cause of hyperthyroidism and is caused by autoantibodies that stimulate TSHR (TsAbs) causing thyroid growth and unregulated overproduction of thyroid hormones and existing treatments have liabilities (agranulocytosis). In addition, TSHRs are known to be expressed in multiple extrathyroidal tissues including bone, brain, kidney, testis, fat and cells of the immune system but the role of the TSHR in these tissues is not clear. Therefore, TSHR antagonists/inverse agonists could be used as probes of extrathyroidal TSHR function. Finally, TSHR inverse agonists, which are a subclass of antagonists that inhibit agonist-independent (or basal or constitutive) TSHR signaling, could be used to inhibit TSH-independent signaling in patients with recurrent or metastatic thyroid cancer who are receiving thyroid hormone to suppress TSH.
In collaboration between scientist from the NCGC and the NIDDK, a miniaturized HTRF high-throughput screen was developed. It's a cell based assay, where an anti cAMP antibody contains a fluorescent cryptate tag (excitation 337 nm; emission 620 nm) and the acceptor is cAMP-d2 (excitation 620 nm; emission 665 nm). When antibody and cAMP-d2 interact and are excited by a 337 nm light, a FRET occurs resulting in emission at 665 nm. The assay is competition between cAMP-d2 and cAMP (from the cell lysate). The homogeneous protocol allows for one step dispense after stimulation that is automation friendly. In order to confirm specificity of the compounds to the TSHR, a confirmatory assay was conducted on a similar family member, the Luteinizing Hormone (LH) receptor, transfected into a HEK 293 cell line, using an orthogonal detection technology to measure cAMP stimulation: antibody-based Homogeneous Time Resolved Fluorescence (HTRF).
NIH Chemical Genomics Center [NCGC]
NIH Molecular Libraries Probe Centers Network [MLPCN]
Assay Provider: Marvin Gershengorn, NIDDK
Homogeneous Time Resolved Fluorescence (HTRF) cAMP Assay. HEK 293 cells stably transfected with a vector containing the LH receptor and maintained under hygromycin selection were obtained from the laboratory of Dr. Marvin Gershengorn. Compounds were assayed using a HTRF cAMP detection kit (Cisbio) on the LH receptor transfected cell line. Briefly, 750 cells were plated in 2.5 ul/well of complete media (DMEM containing 10 % FCS, and 100 uM RO 20-1724) in 1536 well solid bottom white plates and 23 nl/well compound in DMSO solution or controls was added. Following 30 minute incubation at room temperature, 2.5 ul/well of labeled d2 cAMP and 2.5 ul/well of anti-cAMP antibody (both diluted 1:20 in lysis buffer) were added to each well using a flying reagent dispenser (Aurora Discovery, San Diego) . Plates were measured using the Envision plate reader (PerkinElmer, Boston, MA) with excitation at 330 nm and emissions of 615 nm and 660 nm.
On the technique in general: In qHTS, concentration-response curves come from the screen itself.
In the case of `Cc1ccc(C)c(N2CCN(C(=O)C(Cc3ccccc3)n3cccc3)CC2)c1` (centres undefined), the “activity change, negative = inhibition” value was -3.11%.
With `COc1cccc(N2CCN(c3ncnc4c3cnn4-c3ccc(C)cc3C)CC2)c1`, the Potency is 33.8 µM (active).
For the compound `O=S1(=O)C=C(Sc2nc3cc(Cl)ccc3o2)c2ccccc21`, the “activity change, negative = inhibition” value was -7.43%.
Turning to `COc1cccc(CN(C)C(=O)c2ccc(OCC(=O)Nc3cccc(C(F)(F)F)c3)c(OC)c2)c1`, the “activity change, negative = inhibition” value was -0.547%.
On to `O=C1S/C(=C\c2ccc(O)c([N+](=O)[O-])c2)C(=O)N1c1ccccc1Cl`, for which the “activity change, negative = inhibition” value is 0.191%.
On to `Cc1cccc(NC(=O)c2ccc(Cl)c(S(=O)(=O)N3CCc4ccccc43)c2)n1`, for which the “activity change, negative = inhibition” value is -9.41%.
For the compound `O=c1c(Sc2ccccc2)c(C(F)(F)F)[nH]n1-c1ccccc1`, the “activity change, negative = inhibition” value is 2.36%.
Regarding `O=C1C(SCCO)=C(SCCO)C(=O)c2ccccc21`, the Potency is 26.9 µM (active).
Turning to `N=c1oc2ccccc2cc1C(=O)NC1CCCCCC1`, the “activity change, negative = inhibition” value was -0.828%.
Same read-out and setting: the figure for `CSc1nc(-c2ccc(Cl)cc2Cl)[nH]c(=O)c1C#N` is -0.495%.
As to `CSc1nnc(C(C)(C)C)c(=O)n1/N=C/c1c(O)ccc2ccccc12`, the “activity change, negative = inhibition” value is 1.35%.
Consider `CCCCn1c(-c2c(Cl)c(C)nn2C)n[nH]c1=S`, for which the “activity change, negative = inhibition” value was 2.87%.
The same measure, in the same setting: with `COC(=O)c1c(NC(NC(C)=O)C(Cl)(Cl)Cl)sc2c1CCCC2` (centres undefined) the figure was 1%.
With `COc1ccc(S(=O)(=O)Nc2ccccc2C(=O)Nc2nc(-c3ccc(F)cc3)cs2)cc1OC`, the “activity change, negative = inhibition” value is -2.16%.
Regarding `CCN(c1ccccc1)S(=O)(=O)c1ccc(NC(=O)c2nc(S(C)(=O)=O)ncc2Cl)cc1`, the Potency was 33.8 µM (active).
Consider `Cc1c(N=Nc2c(-c3ccc([N+](=O)[O-])cc3)[nH]n(C(N)=S)c2=O)cccc1[N+](=O)[O-]`, for which the “activity change, negative = inhibition” value was 2.29%.
On to `COc1ccc2cc(/C=C3\SC(=S)NC3=O)c(N3CCOCC3)nc2c1`, for which the “activity change, negative = inhibition” value is -2.49%.
For the compound `O=C(Nc1ccc(Cl)c(S(=O)(=O)N2CCOCC2)c1)c1ccc(OCC2CCCO2)cc1` (centres undefined), the Potency is 37.9 µM (active).
For the compound `N#Cc1c(Cl)nsc1NC(=O)c1ccccc1`, the “activity change, negative = inhibition” value was -2.2%.
The same measure, in the same setting: with `CC1CC1C(=O)N1CCN(S(=O)(=O)c2cc(C(F)(F)F)cc(C(F)(F)F)c2)CC1` (centres undefined) the figure was 2.61%; with `CC(C)c1nnc(NC(=O)c2nc(S(=O)(=O)Cc3ccccc3F)ncc2Cl)s1`, -6.24%.
In the case of `COC(=O)Cn1c(=NC(=O)CSC(C)=O)sc2ccccc21`, the “activity change, negative = inhibition” value is -1.47%.
Take `O=C(COC(=O)c1cc(S(=O)(=O)N2CCOCC2)c(Cl)cc1Cl)c1ccc[nH]1`: the “activity change, negative = inhibition” value was -1.62%.
Same read-out and setting: the figure for `CC1CCN(S(=O)(=O)c2cccc(C(=O)N3CCN(c4ccc(F)cc4)CC3)c2)CC1` is -1.37%; for `CCOC(=O)c1sc(NC(=O)c2cc(-c3ccccc3)nc3ccccc23)c(C#N)c1C` it is -1.11%; for `O=C(O)/C=C/c1ccc(S(=O)(=O)Nc2ccccc2C(=O)Nc2ccc(F)cc2)cc1` it is -0.301%.
On to `Cc1ccccc1NC(=O)c1cc2ccccn2n1`, for which the “activity change, negative = inhibition” value is 2.78%.
On the same count and under the same terms, with `Nc1nc(SCc2ccccc2Cl)ns1` the figure was 2.13%.
On to `CN(c1cccc(NC(=O)c2ccc(Cl)c(S(=O)(=O)Nc3ccccc3)c2)c1)S(C)(=O)=O`, for which the “activity change, negative = inhibition” value is 1.14%.
Regarding `CCC(=O)NC1=C(Cl)C(=O)C(NC(=O)CC)=C(Cl)C1=O`, the Potency is 30.1 µM (active).
Take `CC(=O)Oc1c(I)cc(I)cc1C(=O)Nc1ccc(Cl)cc1`: the “activity change, negative = inhibition” value is -3.87%.
On the same count and under the same terms, the figure for `CCOc1cc(C(=S)N2CCOCC2)ccc1OC(=O)c1ccccc1` is -1.14%.
As for `COc1ccc(Nc2ccc([N+](=O)[O-])c3nonc23)c(OC)c1`, the “activity change, negative = inhibition” value was 1.19%.
Regarding `CCOC(=O)CCCCCC(=O)Nc1ccc2c(c1)CC(=O)N([C@H](C)CO)C[C@@H](C)[C@H](CN(C)Cc1ccc3c(c1)OCO3)O2`, the “activity change, negative = inhibition” value was 1.07%.
On the same count and under the same terms, the figure for `COc1ccc(CNC(=O)C(C)OC(=O)c2cccs2)cc1` (centres undefined) is -2.06%; for `O=C(Nc1ccc(Oc2ccc(Cl)cc2)c(Cl)c1)c1cc(I)cc(I)c1O` it is -0.309%.
Turning to `O=C(NC1CCCCC1)C(c1cccs1)N(Cc1cccs1)C(=O)c1cccs1` (centres undefined), the “activity change, negative = inhibition” value is -9.17%.
Same read-out and setting: the figure for `O=C(COC(=O)c1ccccc1C(=O)c1ccc(Cl)c([N+](=O)[O-])c1)NC1CCCCCC1` is -6.9%; for `CN(C)c1ccc(NC(=S)c2ccc3ccccc3n2)cc1` it is 1.72%; for `COc1ccc(N2CCN(C(c3nnnn3CCc3ccccc3)C(C)C)CC2)cc1` (centres undefined) it is -0.511%.
Consider `Brc1ccc(CNc2ccc3ncccc3c2)cc1`, for which the “activity change, negative = inhibition” value was 0.575%.
Turning to `Cc1cccc(N(C(=O)c2nsc(Cl)c2Cl)C(C(=O)NC2CCCC2)c2ccc(O)cc2)c1C` (centres undefined), the Potency is 12 µM (active).
For `CC(C)C[C@H](N)c1nnc(S(=O)(=O)Cc2ccc(F)cc2)o1`, the “activity change, negative = inhibition” value was -0.792%.
Consider `O=C(NCCC1=CCCCC1)C1CCCN(S(=O)(=O)c2ccccc2)C1` (centres undefined), for which the “activity change, negative = inhibition” value is -0.0889%.
Regarding `COc1ccccc1CNC(=O)CSc1nc(N)c(C#N)c(-c2cccs2)c1C#N`, the “activity change, negative = inhibition” value was -0.0637%.
In the case of `O=[N+]([O-])c1c(Nc2cccc(O)c2)cc(Cl)c2nonc12`, the Potency was 30.1 µM (active).
Turning to `Cc1csc(NC(=O)c2cc3c(C)nn(Cc4ccccc4Cl)c3s2)n1`, the “activity change, negative = inhibition” value is -3.84%.
Regarding `O=C1C=CC(=O)N1CCCCCCN1C(=O)C=CC1=O`, the Potency was 33.8 µM (active).
For the compound `CCCc1nnc(NC(=O)c2nc(S(=O)(=O)Cc3ccc(C)cc3)ncc2Cl)s1`, the “activity change, negative = inhibition” value is -2.21%.

(Values after PubChem BioAssay AID602293 (National Center for Advancing Translational Sciences (NCATS), 2012).)
